Screen size: about 380,000 compounds; about 1,300 (0.34%) were called active. What follows is part of a selection rich in actives, with near analogues and random picks from the rest. Unmarked numbers belong to inactive results.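 Rule for the calls: active = drop in luminescence signal, shown as inhibition above about 50% in the replicate tests (limit read from the data, passing the limit was not always enough); inconclusive = probably only some replicates passing the limit; inactive = the rest.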
Test system: Drosophila bursicon receptor LGR2 (rickets)
Assay: LGR2 cAMP reporter signal reduction – cell-based, HEK293, CRE-luciferase reporter, bursicon stimulation, primary screen (AID 720647);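 note: agonist challenge used bursicon conditioned medium at about half maximal strength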
Conditions: bursicon-stimulated, 4 h, at 9.99 µM, stronger effect = higher value

Row | SMILES | inhibition
1 | Cc1cc(C)nc(NS(=O)(=O)c2ccc(N/C=C\C(=O)c3cccs3)cc2)n1 | 0.601%
2 | CCc1nc2cccnc2n1-c1ccc(C(=O)O)cc1 | -11.5%
3 | CN1C(=O)c2cc(NC(=O)C3CC3)ccc2OC[C@H]2O[C@H](CC(=O)O)CC[C@H]21 | -1.87%
4 | O=C(COC(=O)c1ccccc1)c1ccc2c(c1)OCCO2 | 66.7% (active)
5 | CCCC(=O)N1CC2(CN(C(=O)NC(C)C)C2)c2c([nH]c3cc(OC)ccc23)[C@@H]1CO | 0.057%
6 | COc1ccc2c3c([nH]c2c1)[C@@H](CO)N(C(=O)Nc1ccc(F)cc1)CC31CN(S(C)(=O)=O)C1 | -10.4%
7 | C[C@@H]1CN([C@@H](C)CO)C(=O)CCCn2cc(nn2)CO[C@H]1CN(C)Cc1ccc(C(=O)O)cc1 | 6.13%
8 | C[C@@H]1CN([C@@H](C)CO)C(=O)c2cc(-c3ccc(C#N)cc3)cnc2O[C@@H]1CN(C)Cc1cccnc1 | 21.1%
9 | CC(C)NC(=O)N(C)C[C@H]1OCCCC[C@H](C)Oc2ccc(NC(=O)CCC(F)(F)F)cc2C(=O)N([C@H](C)CO)C[C@H]1C | 1.7%
10 | Cc1ccc2nc(-c3ccc(Br)cc3)cn2c1 | 96.2% (active)
11 | O=C(NCCc1ccc(C(F)(F)F)cc1)c1ccc2c(c1)OCO2 | -2.8%
12 | O=C(C[C@@H]1CC[C@H](NC(=O)C2CCOCC2)[C@@H](CO)O1)Nc1ccccc1 | -3.27%
13 | N#C[C@@H]1[C@@H](c2ccc(C#Cc3cccc(F)c3)cc2)[C@@H](CO)N1C(=O)C1CCC1 | -19.3%
14 | COc1cccc2c1C(=O)c1c(O)c3c(c(O)c1C2=O)CC(O)(C(C)=NNC(=O)c1ccc(Cl)c(Cl)c1)CC3OC1CC(N)C(O)C(C)O1 (configuration not stated) | 96.4% (active)
15 | Cc1ccc(-c2cnc3c(c2)C(=O)N([C@H](C)CO)C[C@H](C)[C@@H](CN(C)S(C)(=O)=O)O3)cc1 | 14.4%
16 | CCOC(=O)/C=C/c1ccccc1O | -29.5%
17 | C[C@H]1CN([C@@H](C)CO)C(=O)c2cc(NC(=O)C3CCCCC3)ccc2O[C@H]1CN(C)C(=O)Nc1ccccc1 | 2.55%
18 | Cc1noc(C)c1S(=O)(=O)N(C)C[C@@H]1OCCCC[C@@H](C)Oc2ccc(NC(=O)c3ccccc3)cc2C(=O)N([C@@H](C)CO)C[C@@H]1C | 12.5%
19 | O=C(C[C@H]1C[C@@H]2c3cc(NC(=O)CC4CC4)ccc3O[C@@H]2[C@H](CO)O1)NCc1cccnc1 | 2.45%
20 | COc1ccc2c3c(n(C)c2c1)[C@H](CO)N(C(=O)CC1CC1)CC31CCN(Cc2nccs2)CC1 | 4.96%
21 | c1c2c(cc3sc(N4CCCCC4)nc13)OCCO2 | 85.3% (active)
22 | Cc1ccc(C(=O)O/N=C(\N)c2ccccn2)cc1Cl | 88.8% (active)
23 | CO[C@H](CN(C)C(=O)c1cnccn1)[C@@H](C)CN([C@@H](C)CO)S(=O)(=O)c1ccccc1 | -6.19%
24 | O=C(Nc1cccc(F)c1)N1CC(=O)N2[C@H](CO)[C@H](c3ccc(C#CC4CC4)cc3)[C@@H]2C1 | 8.66%

Row | SMILES | inhibition
25 | O=C(O)c1cccc(NC(=S)N/N=C/c2c[nH]c3ccccc23)c1 | 75.5% (active)
26 | O=C(N[C@H]1CC[C@@H](CCNS(=O)(=O)c2ccc(F)cc2)O[C@@H]1CO)c1ccccn1 | 11.4%
27 | COc1ccc(OC)c(CNC(=O)CCc2nc(-c3cccs3)no2)c1 | 2.08%
28 | CCN(CC)C(=O)Cn1cc(S(=O)(=O)CC(=O)NCc2ccc3c(c2)OCO3)c2ccccc21 | -11.7%
29 | CC(=O)NC(c1ccccc1)c1nc(-c2ccccc2C)cs1 (configuration not stated) | -19.2%
30 | COc1ccccc1Cc1c(-c2ccc(F)cc2)nc2ccc(C)cn12 | -38.1%
31 | C[C@@H]1CN([C@@H](C)CO)S(=O)(=O)c2ccc(-c3ccc(C#N)cc3)cc2O[C@H]1CN(C)Cc1ccccn1 | 12.2%
32 | CCOc1ccc(NCCC(=O)c2ccc3c(c2)OCO3)cc1 | -15.9%
33 | CC(=O)Nc1cccc(C(=O)OCC(=O)c2ccc3c(c2)OCO3)c1 | 63.3% (active)
34 | O=C(CSc1ccccc1F)NC1CCS(=O)(=O)C1 (configuration not stated) | 23.4%
35 | C[C@H](NC(=O)C[C@@H]1CC[C@@H]2[C@H](COC[C@@H](O)CN2Cc2cc(F)ccc2F)O1)c1ccccc1 | 4.84%
36 | CCC(=O)Nc1ccc2c(c1)OC[C@H](C)N(CC1CCCCC1)C[C@@H](C)[C@H](OC)CN(C)C2=O | 4.64%
37 | Cc1noc(C)c1S(=O)(=O)N(C)C[C@@H]1Oc2ccc(NC(=O)Cn3cnnn3)cc2CC(=O)N([C@@H](C)CO)C[C@H]1C | 0.447%
38 | N#C[C@H]1[C@H](c2ccc(C#Cc3ccc(F)cc3)cc2)[C@@H](CO)N1C(=O)C1CCCC1 | 16.6%
39 | COc1cccc2cc(C(=O)NCc3ccc(C)cc3)c(=N)oc12 | -0.361%
40 | CCOc1ccc(NC(=O)C(C)N2C(=O)c3ccccc3C2=O)cc1 (configuration not stated) | -1.28%
41 | COc1ccc(-c2csc(Nc3ccccn3)n2)cc1 | 78.5% (active)
42 | COc1ccc(CC(=O)NCc2nnc(SCC(=O)Nc3ncc(C)s3)n2C)cc1 | 8.94%
43 | Cc1noc(C)c1NC(=O)Nc1ccc2c(c1)C(=O)N([C@@H](C)CO)C[C@@H](C)[C@H](CN(C)Cc1ccc(C(F)(F)F)cc1)O2 | -7.29%
44 | O=C(C[C@H]1C=C[C@H](NC(=O)Cc2ccccn2)[C@@H](CO)O1)NCCc1ccccc1 | 12.4%
45 | COc1ccc(S(=O)(=O)N[C@H]2C=C[C@@H](CC(=O)O)O[C@@H]2CO)cc1 | 14.6%
46 | CCCNC(=O)[C@H]1[C@H](CO)[C@H]2Cn3c(ccc(-c4cccc(F)c4)c3=O)[C@@H]1N2C(=O)CC | 4.62%
47 | Cn1cnc(C(F)(F)F)c1-c1ccc([N+](=O)[O-])cc1 | -7.43%

Reference: PubChem BioAssay AID720647 (Broad Institute, 2013)
